Test results from PubChem BioAssay.
Calls of active or inactive are those of the source.

Assay: viability profiling in MM1S myeloma cells – cell-based, resazurin fluorescence, basal, 24 h, PK04 Diversity Set, profiling panel (AID 1174);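 further: MM1S multiple myeloma cell line; test concentration not given here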
Conditions: higher = more signal, called active from +8 up or from −8 down

SMILES | z-score
C[C@]1(C(=O)NCc2ccccc2)c2ccccc2C(=O)N(Cc2ccc(OC(F)(F)F)cc2)[C@H]1c1ccc(CO)cc1 | 1.51 (inactive)
O=C1O[C@@H](c2ccccc2)[C@@H](c2ccccc2)N2[C@@H](c3ccc(O)cc3)[C@]3(C(=O)Nc4ccc(C#CC5=CCCCC5)cc43)[C@@H](C(=O)O)[C@H]12 | 1.23 (inactive)
O=C(O)[C@@]1(Cc2ccccc2)N=C(c2ccc(OCCCO)cc2)O[C@H]1c1ccccc1 | 0.551 (inactive)
NC(=O)NCC#Cc1ccc2c(c1)[C@]1(C(=O)N2)[C@H](C(=O)N2CCCCCCC2)[C@H]2C(=O)O[C@H](c3ccccc3)[C@H](c3ccccc3)N2[C@@H]1c1ccc(OCCO)cc1 | -0.36 (inactive)
CC(C)C[C@@H]1NC(=O)[C@H]2C[C@@H](C(=O)NCCCCCNC(=O)CS)[C@@H](c3cccc(OCCO)c3)N2C1=O | -0.229 (inactive)
COC(=O)[C@@]1(Cc2ccccc2)[C@H]2c3cc(C(=O)N4CCCC4)n(C)c3C[C@H]2CN1C(=O)c1ccccc1 | -1.48 (inactive)
Cc1ccc(S[C@]2(C(=O)NCC(C)C)CC(=O)N(Cc3ccccc3)[C@@H]2c2ccc(CO)cc2I)cc1 | -1.73 (inactive)
COCCOC(=O)N1C(=O)[C@@]2(c3cc(C#CCCO)ccc31)[C@H](c1ccccc1OCCO)N1[C@H](c3ccccc3)[C@H](c3ccccc3)OC(=O)[C@H]1[C@@H]2C(=O)N1CCN(c2ncccn2)CC1 | -0.285 (inactive)
CC(c1ccccc1)C(O)C1C=CC2C(=O)NC(=O)C2N1Nc1ccccn1 (stereo not given) | -0.757 (inactive)
[N-]=[N+]=NCc1ccccc1C[C@@]1(C(=O)N2CCOCC2)N=C(c2ccc(OCCCO)cc2)O[C@@H]1c1ccccc1CN=[N+]=[N-] | -2.22 (inactive)
O=C(NCc1ccccc1)[C@]1(CCS(=O)(=O)c2ccccc2)N=C(c2ccc(OCCCO)cc2)O[C@@H]1c1ccccc1 | -0.866 (inactive)
O=C1c2ccccc2[C@@]2(Cc3ccccc3N(Cc3ccccc3)C2=O)[C@H](c2ccc(CO)cc2)N1C1CCCCC1 | -0.242 (inactive)
COc1ccc(C(O)C2C=CC3C(=O)N(C)C(=O)C3N2Nc2ccccc2)cc1OCc1ccccc1 (stereo not given) | -0.157 (inactive)
CCCNC(=O)[C@@]1(c2ccc([N+](=O)[O-])cc2)CC(=O)N(CC23CC4CC(CC(C4)C2)C3)[C@@H]1c1ccc(CO)cc1 | -3.32 (inactive)
O=C1O[C@@H](c2ccccc2)[C@@H](c2ccccc2)N2[C@@H](c3ccc(O)cc3)[C@]3(C(=O)Nc4ccc(C#CC5(O)CCCCCC5)cc43)[C@@H](C(=O)N3CCCCCCC3)[C@H]12 | -0.895 (inactive)
CC(C)CNC(=O)[C@@H]1c2ccccc2C(=O)N(Cc2cc(C(F)(F)F)cc(C(F)(F)F)c2)[C@H]1c1ccc(CO)cc1 | 0.889 (inactive)
O=C1O[C@H](c2ccccc2)[C@H](c2ccccc2)N2[C@H]1[C@@H](C(=O)O)[C@]1(C(=O)Nc3ccc(C#CC4(O)CCCCCC4)cc31)[C@H]2c1ccc(OCCO)cc1 | -0.249 (inactive)
CCCC[C@@H]1C[C@H]1[C@@H](NC(=O)c1ccc(-c2ccccc2)cc1)c1ccc(-c2ccccc2)cc1 | -0.271 (inactive)

SMILES | z-score
Cc1ccccc1C(O)C1C=CC2C(=O)N(C)C(=O)C2N1N1CCCCC1 (stereo not given) | -1.24 (inactive)
Cc1cc(C)c(C(O)C2C=CC3C(=O)N(C)C(=O)C3N2Nc2ccccc2)c(C)c1 (stereo not given) | -1.1 (inactive)
COc1ccc(C#Cc2ccc3c(c2)[C@]2(C(=O)N3)[C@H](C(=O)NC[C@H](O)c3ccccc3)[C@H]3C(=O)O[C@H](c4ccccc4)[C@H](c4ccccc4)N3[C@@H]2c2ccc(OCCO)cc2)cc1 | -1.16 (inactive)
C=C(C(=O)CC[C@H](OC(C)=O)c1ccc(OCCO)cc1)C(C)C | 0.192 (inactive)
CN(C)C(=O)[C@@]1(CCC(=O)OC(C)(C)C)N=C(c2ccc(OCCCO)cc2)O[C@H]1c1ccccc1 | -0.441 (inactive)
[N-]=[N+]=NCc1ccccc1C[C@]1(C(=O)O)N=C(c2ccc(OCCCO)cc2)O[C@H]1c1ccccc1CN=[N+]=[N-] | 0.349 (inactive)
COc1cc(CO)ccc1OC(C)=O | -0.779 (inactive)
CC(C)=CCCC(C)=CC(O)C1C=CC2C(=O)N(c3ccccc3)C(=O)C2N1Nc1ccccc1 (stereo not given) | -1.49 (inactive)
CC(C)c1ccc(NN2C(C(O)c3ccc(N(C)C)cc3)C=CC3C(=O)N(c4ccccc4)C(=O)C32)cc1 (stereo not given) | -0.683 (inactive)
COCCOC(=O)N1C(=O)[C@@]2(c3cc(C#CCC(C(=O)OC)C(=O)OC)ccc31)[C@H](C(=O)N1CCCCCCC1)[C@H]1C(=O)O[C@H](c3ccccc3)[C@H](c3ccccc3)N1[C@@H]2c1ccc(OCCO)cc1 | 0.281 (inactive)
O=C1OCCC=C[C@H]2OC34C=CCN(Cc5ccccc5)C(=O)[C@H]3N(CCCCCCO)C(=O)[C@@H]4C12 (stereo not given in full) | 0.654 (inactive)
Cc1ccc(S[C@]2(C(=O)NCCN3CCOCC3)CC(=O)N(Cc3cc(C(F)(F)F)cc(C(F)(F)F)c3)[C@@H]2c2ccc(CO)cc2I)cc1 | -2.06 (inactive)
CCCCCN1CC=CC23O[C@@H]4/C=C\CCC(C)OC(=O)C4[C@H]2C(=O)N(CCCCCO)[C@@H]3C1=O (stereo not given in full) | 0.699 (inactive)
O=C1C2C=CC(C(O)c3cccs3)N(Nc3ccccc3F)C2C(=O)N1c1ccccc1 (stereo not given) | 0.982 (inactive)
NCCCCCCNC(=O)[C@H]1C[C@H]2C(=O)NCC(=O)N2[C@H]1c1cccc(OCCO)c1 | 0.724 (inactive)
COC(=O)C(CC#Cc1ccc2c(c1)[C@]1(C(=O)N2)[C@H](c2ccc(OCCO)cc2)N2[C@H](c3ccccc3)[C@H](c3ccccc3)OC(=O)[C@H]2[C@@H]1C(=O)NC[C@H](O)c1ccccc1)C(=O)OC | 0.343 (inactive)
CCCN1C(=O)[C@@]2(CCC(=O)OC(C)(C)C)N=C(c3ccc(OCCCO)cc3)O[C@H]2c2ccccc21 | -1.86 (inactive)
